Source: PubChem BioAssay
Not all results are given here.
aSyn UTR act: Activators working through SNCA 5'UTR binding (MLPCN) | alpha-synuclein 5'UTR reporter, activators screen | activity score, % (tested at 7.5 µM), hits read low | actives 7.1% (n = 300,000) | AID 1814; in the data active = activity score below about -60%
Of the large screens only hits and unclear results are named; the others gave an inactive call.

COc1ccc(-c2nc(CCl)cs2)cc1	aSyn UTR act -142
COc1ccc2[nH]c(C(=O)NCCc3ccccc3)cc2c1	aSyn UTR act -92
Cc1cccc(NC(=S)N/N=C/c2c[nH]c3ccccc23)c1	aSyn UTR act -65
Clc1ccc(CSc2ncccn2)cc1	aSyn UTR act -80
N/C(=N\OC(=O)c1ccc(Br)cc1)c1ccccc1	aSyn UTR act -190
COc1cccc(N=NC2C(=O)N(C(N)=S)N=C2C)c1 (stereo unspecified)	aSyn UTR act -94.6
CN1CCN(CCCNC(=O)c2cc3c(=O)n(C)c4ccccc4c3s2)CC1	aSyn UTR act -73.8
CCn1cnc2cc(NCc3nc4ccccc4n3Cc3ccccc3)ccc21	aSyn UTR act -138.0
Cc1ccc(NC(=O)NCCN2C(=O)C3C4C=CC(C4)C3C2=O)cc1 (stereo unspecified)	aSyn UTR act -80.9
C=C(C)CNC(=O)c1ccc2nc(Cc3ccc(OC)cc3)oc2c1	aSyn UTR act -178.1
N#Cc1ccc(N2Cc3ccccc3C2=NC(=O)c2cccnc2Cl)cc1	aSyn UTR act -106
CCN1CCN(c2cc3c(nn2)Oc2ccccc2N3C)CC1	aSyn UTR act -128
O=C(/C=C/c1ccc(-c2ccccc2[N+](=O)[O-])o1)c1ccccc1	aSyn UTR act -120
Nc1nonc1C(=O)N/N=C/c1ccc(-c2cccc(C(=O)O)c2)o1	aSyn UTR act -63
Cc1ccc(/C=c2/sc3n(c2=O)CCCN=3)o1	aSyn UTR act -143
Cc1ccccc1-c1nc2cc(Cl)ccc2o1	aSyn UTR act -183
O=C(Nc1ncc(Cc2cccc(Cl)c2)s1)C1CCCO1 (stereo unspecified)	aSyn UTR act -161
CC1(C)CC(=O)c2cnc(N3CCN(c4ccccc4)CC3)nc2C1	aSyn UTR act -62
COc1ccc(-c2noc(-c3ccc(Cl)cc3)n2)cc1	aSyn UTR act -131
COCCNC(=O)/C(C#N)=C/c1ccc(OCc2ccccc2)cc1	aSyn UTR act -141
O=C(NNC(=S)Nc1ccccc1)c1ccccc1[N+](=O)[O-]	aSyn UTR act -77
O=C(/C=C/c1ccccc1)c1ccc2c(c1)OCCCCO2	aSyn UTR act -198
Cc1ccc(-c2ccc(SCC(=O)Nc3ccc4c(c3)OCCO4)nn2)cc1	aSyn UTR act -97.8
c1ccn2c(c1)nc1c2nc2ccccn21	aSyn UTR act -189.2
O=C(c1ccc(Cl)cc1)c1cc([N+](=O)[O-])ccc1N1CCOCC1	none
CCCCCOc1ccc(CSc2n[nH]c(C)n2)cc1	aSyn UTR act -171.1
COc1ccc(OC)c(-c2cc(C(=O)Nc3c(C)nn(Cc4ccccc4)c3C)no2)c1	none
Cc1ccc(NC(=O)c2ccc3nsnc3c2)c(C)c1	aSyn UTR act -102
COc1ccc(-c2nc3ccccc3s2)cc1NC(C)=O	aSyn UTR act -126.5
COc1cc2c(cc1OC)CN(c1ncccc1[N+](=O)[O-])CC2	aSyn UTR act -88.2
CC(C)CN1CCC(=O)N(CCSc2ccccc2)CC1	aSyn UTR act -107
O=C(NC(=S)Nc1ccc(N2CCCCC2)cc1)c1ccco1	aSyn UTR act -182
CCOc1cc(CNCCc2ccc(S(N)(=O)=O)cc2)ccc1OCc1ccc(Cl)cc1	none
COc1ccc(C(=O)/C=C/c2cn(CC(O)CN3CCN(C)CC3)c3ccccc23)cc1OC (stereo unspecified)	aSyn UTR act -62
COc1cc(C)ccc1OCc1cc(C(=O)N2CCN(C)C[C@@H]2c2ccccc2)no1	aSyn UTR act -139
COc1cc(NC2c3ccccc3C(=O)N2c2ccc(C)cn2)cc(OC)c1OC (stereo unspecified)	aSyn UTR act -77
CCN(CC)c1ccc(N=Cc2ccc([N+](=O)[O-])o2)cc1	aSyn UTR act -80
Cc1csc(NC(=O)CCCc2cccs2)n1	aSyn UTR act -77
O=C(c1ccco1)N1CCc2ccccc21	aSyn UTR act -97
S=C(Nc1ccccc1)Nc1ccc(Cl)cc1Cl	aSyn UTR act -91
COc1ccc(O)c(-c2cc(-c3ccccc3Cl)[nH]n2)c1	aSyn UTR act -115.3
Cc1cc2n(n1)C(c1ccc(N(C)C)cc1)Nc1ccccc1-2 (stereo unspecified)	aSyn UTR act -155.9
O=C(CSc1nnc(-c2ccccc2)o1)Nc1ccccc1F	none
C/C(=N/NC(=O)c1ccco1)c1cccc(NC(=O)c2ccc(C)s2)c1	aSyn UTR act -143
CCC1CCCCN1C(=O)c1ccc(OC2CCN(C(=O)CCOC)CC2)cc1 (stereo unspecified)	aSyn UTR act -82
COc1ccc2oc(C(=O)NCC3CCCO3)c(C)c2c1 (stereo unspecified)	aSyn UTR act -126
Cc1ccc(C(=O)Nc2cccc(C(F)(F)F)c2)cc1Nc1ncnc2nc[nH]c12	none
Cc1cccnc1NC(=O)/C=C/c1ccc2c(c1)OCO2	aSyn UTR act -151.4
NC(=O)COc1c(-c2ccc(Br)o2)oc2ccccc2c1=O	aSyn UTR act -62
COc1ccc(-c2nn(-c3ccccc3)cc2/C=N/NC(=O)c2ccc3c(c2)OCO3)cc1	aSyn UTR act -116
Cc1cccc(-c2nc(C#N)c(NC3CCCCC3)o2)c1	aSyn UTR act -171
O=C(NC1CCCCCCC1)c1c(O)c2ccccc2[nH]c1=O	aSyn UTR act -99
CC(=O)c1ccc(N2CCN(c3ncccn3)CC2)cc1	aSyn UTR act -125
Cc1cc(N)n(-c2ccc3ccccc3c2)n1	aSyn UTR act -119
Cc1ccc(-c2nc(C#N)c(NCc3cccc4c3OCO4)o2)cc1	aSyn UTR act -66
